In the library only some 3.7% were active in any assay of this set; here they are far more common.
Anthrax LF inh2: Bacillus anthracis LF protease inhibitors, primary screen, biochemical, multiplex microsphere, MLPCN library | Lethal factor (Bacillus anthracis), P15917 | multiplex microsphere protease cleavage assay | inhibition, % at 10 µM | 360,000 tested, 0.12% active | AID 588501, 2011; note: plate controls were buffer without enzyme for full effect and enzyme alone for no effect
Autofluor counter: compound fluorescence in toxin protease inhibitor counterscreen; fluorescence intensity (test concentration not listed); 360,000 tested, 3.1% active; compound autofluorescence counterscreen, microsphere flow cytometry; hits give high values; in the data active = fluorescence intensity above about 16000; inconclusive = no clear call, values can overlap the other calls
BoNT-A LC inh2: BoNT/A light chain protease inhibitors, primary screen, biochemical, flow cytometry, MLPCN library. AID 588499, 2011. inhibition, % at 10 µM. multiplex microsphere protease substrate cleavage. 360,000 tested, 0.17% active. Botulinum neurotoxin type A light chain protease (Clostridium botulinum A str. ATCC 3502); note: plate controls were buffer without enzyme for full effect and enzyme alone for no effect
MazF activator: activators of E. coli MazEF toxin-antitoxin RNase, primary screen, biochemical, fluorescence, uHTS | Endoribonuclease toxin MazF (Escherichia coli (strain K12)), P0AE70 | FAM/BHQ RNA-DNA oligo cleavage fluorescence, 5 h | activation, % at 20 µM | 350,000 tested, 0.32% active | AID 504720, 2011; in the data active = activation above about 50%
BoNT F protease: BoNT/F light chain protease inhibitors, primary screen, biochemical, flow cytometry, MLPCN library. Multiplex microsphere protease cleavage assay. inhibition, % at 10 µM. 360,000 tested, 0.22% active. AID 588497, 2011; in the data active = inhibition above about 35%, passing the limit was not always enough; inconclusive = no clear call, values can overlap the other calls; note: plate controls were buffer without enzyme for full effect and enzyme alone for no effect
An asterisk follows results filed as active; u = inconclusive; x = no result shown. Cut-off read from the data, not from the text of the source, unless noted: active = inhibition above about 30%; inconclusive = no clear call, values can overlap the other calls; inactive = below that.

SMILES	Anthrax LF inh2	Autofluor counter	BoNT-A LC inh2	MazF activator	BoNT F protease
CC(C)Oc1ccc(S(=O)(=O)N2CCOCC2)cc1NC(=O)CSc1nnc(C2CC2)n1C	-6	3335	0	-6	10
O=C(NC1CCCCC1)C(c1ccc(F)cc1)N(Cc1ccco1)C(=O)Cn1nnc2ccccc21 (stereo unspecified)	0	18842*	2	8	4
CCOc1ccccc1-n1c(SCC(N)=O)nnc1-c1ccccc1	1	16659*	u	5	-4
CN1CCN(C(=O)c2cccc(COc3cc(Cl)ccc3Cl)c2)CC1	-1	22814*	-2	3	-2
O=C1C(Cl)=C(NC2CCCCC2)C(=O)N1Cc1ccccc1	-9	4593	-1	-2	-1
CSc1nsc(SCC(=O)Nc2cccc(C(C)=O)c2)n1	0	21617*	2	-4	2
Cc1cccc(NC(=O)C23CCC(C)(/C(=N/O)C2)C3(C)C)c1 (stereo unspecified)	0	9991	-1	8	2
O=C(COc1coc(CN2CCN(c3ccccc3F)CC2)cc1=O)NC1CCCC1	5	4980	2	4	17
COc1ccc(NC(=O)C2(C)CCN2C(=O)Cc2ccc(Cl)cc2Cl)cc1OC (stereo unspecified)	-7	3831	0	x	2
CCCn1nc2ccccc2c1P(=N)(N1CCOCC1)N1CCOCC1	2	20501*	u	-5	1
CCc1noc(C)c1C(=O)N1CCN(c2cccc(Cl)c2)CC1	-3	3545	-1	5	-1
CCSc1nnc(NC(=O)c2cccs2)s1	2	22159*	1	2	0
COc1ccc(C(C)(C)C)cc1NC(=O)CCc1c(C)noc1C	0	3496	1	-22	6
O=C1CC(=O)N(C2CCCCC2)C(=O)N1c1ccccc1S(=O)(=O)Oc1ccccc1	-4	4542	1	x	6
COC(=O)c1cn(-c2ccc(F)cc2)c(=O)c2ccccc12	3	4520	2	1	7
COc1cc(NC(=O)C(C)(C)C)c(C(=O)OCC(=O)Nc2cc(C)on2)cc1OC	1	2886	1	3	-4
O=C(NCc1nnnn1-c1ccc(F)cc1)c1ccc(S(=O)(=O)N2CCOCC2)cc1	-1	4073	-1	-4	-1
C=CCn1c(=O)/c(=C/c2ccc(C)o2)s/c1=C(/C#N)C(=O)c1ccccc1	3	6604	12	-153	4
COC(=O)c1sccc1NC(=O)c1c(C)noc1C	-1	23485*	0	1	0
Nc1[nH]c(C(=O)c2ccccc2)c(-c2ccccc2C(F)(F)F)c1C(=O)c1cccs1	1	4207	0	x	-3
CCN1CCN(C(=O)CCc2nnc(CCc3ccccc3OC)o2)[C@@H](C)C1=O	-1	5409	-1	1	1
O=C(NCc1ccccc1F)C1CC(=O)N(Cc2ccco2)C1 (stereo unspecified)	2	3760	0	-8	-1
COc1ccc(-c2ccc(-c3noc(C)n3)c(OC)n2)cc1	-2	12232	-1	-11	-17
Cc1ccc(C(=O)OCC(=O)N(CC(C)C)c2c(N)n(Cc3ccccc3)c(=O)[nH]c2=O)s1	-1	u	-1	6	-13
Cc1nn(CC(=O)Nc2ccc3c(c2)nc2n3CCOC2)c(=O)c2ccccc12	1	21862*	1	0	1
SMILES	Anthrax LF inh2	Autofluor counter	BoNT-A LC inh2	MazF activator	BoNT F protease
CCN(CCNC(=O)C1CCCN(Cc2nc(-c3ccc(OC)cc3)oc2C)C1)c1ccccc1 (stereo unspecified)	-2	21170*	-1	-1	-5
O=C(c1ccco1)N1CCCC(c2nc3c(nnn3Cc3cccc(Cl)c3)c(=O)[nH]2)C1 (stereo unspecified)	0	6247	-1	-22	14
Cc1cc(=O)n2cn[nH]c2n1	-10	3577	0	12	2
Cc1ccccc1NC(=O)/C(=C\c1cccs1)NC(=O)c1ccco1	-4	23554*	-2	-4	-2
CCCCn1c(N)c(N(CCOC)C(=O)c2ccc(C)o2)c(=O)[nH]c1=O	x	x	x	8	x
O=C(O)C1C2C=CC(C2)C1C(=O)Nc1cccc(C(F)(F)F)c1 (stereo unspecified)	2	3235	3	1	50*
COc1ccc(S(=O)(=O)Nc2ccc3c(c2)C(=O)N([C@H](C)CO)C[C@H](C)[C@@H](CN(C)S(=O)(=O)c2cccs2)O3)cc1	-6	3090	0	54*	1
O=NN(CC(=O)NNc1ccccc1)CC(=O)NNc1ccccc1	-1	5367	0	x	1
Cc1cc(NC(=O)c2c(F)cccc2F)n(-c2nc3ccccc3[nH]2)n1	-3	16824*	-3	-3	-5
O=C(CCN1CCN(Cc2ccccc2)CC1)Nc1ccc(OCc2ccccc2)cc1	-4	17367*	-2	7	-4
COc1ccc(N2CCN(C(=O)CCCOc3cc(=O)n(C)c4ccccc34)CC2)cc1	-4	23028*	-1	2	-4
O=C(CSc1n[nH]c(-c2cccs2)n1)NCc1ccc2c(c1)OCO2	-5	22840*	1	6	0
C[C@@H]1CN([C@@H](C)CO)C(=O)CCCn2nncc2CO[C@@H]1CN(C)C(=O)C1CCCCC1	-3	2959	-1	7	-8
C=CCn1c(Cc2cccs2)nnc1SCC(=O)c1ccc2ccccc2c1	-1	23327*	u	1	0
COc1cc(C(O)c2nc(-c3cccc(C(C)C)c3)cs2)ccc1F (stereo unspecified)	-5	3873	0	x	8
CC(=O)Nc1sc2c(c1C#N)CCCCC2	-9	23128*	u	-8	-6
Cc1ccc(C(=O)Nc2cnc3ccccn3c2=O)cc1	-1	24404*	-2	3	-6
O=C1CC(=Nc2ccc([N+](=O)[O-])cc2)NN1c1c(Cl)cc(Cl)cc1Cl	-1	3474	0	-10	-4
CCOC(=O)C1CCCN(C(=O)c2ccc(-c3ccccc3Cl)o2)C1 (stereo unspecified)	x	x	x	1	x
O=C(Nc1ccccc1C(F)(F)F)C1CC(=O)N(c2ccccc2F)C1 (stereo unspecified)	-9	21214*	4	-2	4
COc1ccc(SCC(O)Cn2c3ccccc3c3ccccc32)c(OC)c1 (stereo unspecified)	-9	5862	-1	x	1
O=[N+]([O-])c1cccc(-c2cc3cccc[n+]3cc2-c2cccc([N+](=O)[O-])c2)c1	2	2443	-1	5	-6
O=C(c1ccc(CS(=O)Cc2ccc(Cl)cc2)o1)N1CCN(C2CCCCC2)CC1 (stereo unspecified)	5	2878	0	4	6
